Assay [1] in a line: growth inhibition of DIPG glioma cells, dose response, cell-based, SU-DIPG-XVII, MIPE5.0, CellTiter-Glo, qHTS (AID 1347060; cut-off not given, nearly all actives have AC50 up to about 26 µM). The note with it: SU-DIPG-XVII viability, CellTiter-Glo ATP luminescence. For orientation: ATP-based viability assays read luminescence as a measure of living cells.
Assay [2] can be described thus: growth inhibition of DIPG glioma cells, dose response, cell-based, SU-DIPG-XIII, MIPE4.0, CellTiter-Glo, qHTS (AID 1347061; cut-off not given, nearly all actives have AC50 up to about 37 µM;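 further: cells exposed to compound for 48 hours before readout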). The note with it: SU-DIPG-XIII viability, CellTiter-Glo ATP luminescence.
The nature of assay [3]: viability loss in pontine glioma line – cell-based, SU-DIPG-XXV, MIPE5.0, CellTiter-Glo, qHTS, dose response (AID 1347065; cut-off not given, nearly all actives have AC50 up to about 26 µM;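 further: cells exposed to compound for 48 hours before ATP readout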). The note with it: CellTiter-Glo ATP luminescence.
The nature of assay [4]: JHH-DIPG-1 glioma cell viability, MIPE5.0 library, CellTiter-Glo luminescence, qHTS (AID 1347067; cut-off not given, nearly all actives have AC50 up to about 26 µM;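 further: cells exposed to compound for 48 hours before readout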). The note with it: JHH-DIPG-1 glioma viability, CellTiter-Glo ATP luminescence.
The nature of assay [5]: SU-DIPG-XXV glioma cell viability, MIPE5.0 library, qHTS (AID 1347068; cut-off not given, nearly all actives have IC50 up to about 30 µM). In general terms: qHTS replaces the single test concentration by a dilution series.
Assay [6] is described as follows: polyglutamine-triggered caspase-3 activation inhibitors, cell-based (AID 1583). The note with it: polyglutamine-induced caspase-3 activation, cell assay; stronger effect = higher value;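 tested at 10 µM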.
A short description of assay [7]: suppressors of polyQ aggregation in yeast, 75Q-TubU reporter (AID 1593). The note with it: Yeast 75Q polyglutamine aggregation reporter.
The nature of assay [8]: inhibitors of mitochondrial cytochrome c release, biochemical, purified mitochondria (AID 1603).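 Further: mouse liver mitochondria challenged with calcium chloride; signal normalized to the plate average as 100%.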 The note with it: stronger effect = lower value.
A short description of assay [9]: SU-DIPG-VI glioma cell viability, MIPE4.0 library, CellTiter-Glo luminescence, qHTS (AID 1347066; cut-off not given, nearly all actives have AC50 up to about 30 µM;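 further: cells exposed to compound for 48 hours before readout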). The note with it: CellTiter-Glo ATP luminescence.
A short description of assay [10]: circadian clock period modulators, cell-based, LOPAC library, luminescence reporter (AID 2774).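 Further: values are relative to mean of DMSO wells on each plate.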 The note with it: circadian reporter cells, at 7 µM, actives lie on both sides.
In assay [11] the test system is Hepatitis C virus NS3 helicase. As to the kind of experiment: HCV NS3 helicase inhibitors, primary screen, biochemical, fluorescence polarization, LOPAC1280 library (AID 687035; in the data active means inhibition above about 37%). The note with it: Purified HCV NS3 helicase, Cy5-dT15 ssDNA binding fluorescence polarization; stronger effect = higher value; concentration not given here. Background: In fluorescence polarisation assays a small probe gives low polarisation when free and higher when bound to something large.

A short description of assay [12]: Cy5 fluorescence quenching or enhancement artefacts, artefact control for HCV NS3 helicase inhibitor project, biochemical, LOPAC1280 (AID 687037). The note with it: Cy5-DNA-NS3h complex fluorescence interference counterscreen.
Assay [13] has as its system Neuropilin-2 / VEGF-C interaction (human). As to the kind of experiment: inhibitors of NRP2–VEGF-C binding, biochemical, microplate binding format, z-score (AID 743281). The note with it: microplate NRP2/VEGF-C binding assay; stronger effect = lower value.
For assay [14], the system named is Aerobactin synthetase IucA (Klebsiella pneumoniae). The assay can be described thus: IucA aerobactin synthetase inhibitors, biochemical, Tocris library, absorbance (AID 1345561).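 Further: 100% = enzyme without compound and 0% = no enzyme.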 The note with it: purified IucA enzyme assay, absorbance (OD) read-out; stronger effect = lower value;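 tested at 8 µM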.
Assay [15] is described as follows: modifiers of HSF1 nuclear foci, imaging, Selleck Cancer Library (AID 1347162; in the data active means plate-normalised HSF1 focus index below about 0.46). The note with it: human cells, at 10 µM; SSMD: measured here: HSF1 foci SSMD mean; cell count: measured here: cell number; plate-normalised HSF1 focus index: stronger effect = lower value.
A short description of assay [16]: LFS_MB_1R medulloblastoma cell growth inhibition, synergistic combos for chromothripsis tumors, cisplatin or BGB combos (AID 1671452; in the data active means inhibition above about 80%;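 further: cells exposed for 96 hours before readout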). The note with it: LFS_MB_1R medulloblastoma cells, stronger effect = higher value.
Assay [17] can be described thus: MDA-MB-436 breast carcinoma cell growth inhibition, synergistic combos for chromothripsis tumors, BGB or cisplatin combos (AID 1671458).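 Further: cells exposed for 96 hours; 0% = vehicle DMSO and 100% = killing by high DMSO.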 The note with it: MDA-MB-436 breast carcinoma growth inhibition, drug combinations, stronger effect = higher value.
Assay [18] in a line: growth inhibition of BT084 medulloblastoma cells, cell-based, ICGC_MB145, cisplatin and BGB IC40 combos (AID 1671461; in the data active means inhibition above about 80%;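 further: cells exposed to drugs for 96 hours; 0% = vehicle DMSO and 100% = high DMSO full killing control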). The note with it: drug combinations, stronger effect = higher value.
A short description of assay [19]: growth inhibition of RCMB18 medulloblastoma cells, cell-based, cisplatin and BGB IC40 combos (AID 1671462; in the data active means inhibition above about 80%;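 further: cells exposed to compound for four days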). The note with it: stronger effect = higher value.
The nature of assay [20]: growth inhibition of CRL1545 osteosarcoma cells, cell-based, cisplatin and BGB IC20 combos (AID 1671464; in the data active means inhibition above about 80%;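 further: cells exposed to compound for 96 hours before readout; 0% = vehicle DMSO and 100% = high DMSO killing control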). The note with it: stronger effect = higher value.
Where [21] appears, read: measured here: combination with cisplatin, at 0.5 µM.

Values joined by “and” are separate entries in the source; they are usually repeats but may differ in a detail not shown here. Equal entries are not always repeated. Results filed as inconclusive are left out. Active and inactive are the calls of the source. Unless noted, how the calls were made is not given here.

As to `NCCCC(O)(P(=O)(O)O)P(=O)(O)O`, the compound was classed as inactive in assay [1], in [2], in assay [3], in assay [4] and in assay [5].

Consider `CC(C)(C)CC(C)(C)c1ccc(OCCOCC[N+](C)(C)Cc2ccccc2)cc1`, for which the inhibition (usually the change of the read-out against control, counted positive when it falls) in assay [6] is 70.8%. In assay [7], the score was -0.06. For the same compound, the cytochrome c release ratio in assay [8] was found to be 15.9.

Turning to `O=C(O)CCn1c2c(c3ccccc31)C[C@H](NS(=O)(=O)c1ccc(F)cc1)CC2`, the compound was called inactive in assay [1], in assay [2], in assay [3], in assay [9], in [4] and in [5].

`CC1=C(/C=C/C(C)=C/C=C/C(C)=C\C(=O)O)C(C)(C)CCC1`: in assay [10], the period change is 0.45 h (inactive). Moreover, the inhibition in assay [11] was 1% (inactive). Also, the fluorescence ratio (interference) in assay [12] is 0.9 (inactive). Further, in assay [3], the AC50 (in general, the midpoint of the concentration-response curve, whichever way the signal moves) was 6.61 µM (active). Besides, the outcome in assay [9], in [4] and in [5] was inactive.

Regarding `COc1ccc(/C=C/C(=O)Nc2ccccc2C(=O)O)cc1OC`, the period change in assay [10] is -0.165 h (inactive). Besides, in assay [11], the inhibition is 1% (inactive). Besides, the fluorescence ratio (interference) in assay [12] was 1 (inactive). In [13], the z-score was 0.915 (inactive). For the same compound, in assay [14], the remaining activity (usually the signal under treatment as a percentage of the control signal) is 119% (inactive). Also, the compound was classed as inactive in [1], in [2], in [3], in [4] and in assay [5].

Turning to `CN(C)c1nc(N(C)C)nc(N(C)C)n1`, the inhibition in assay [6] was -2.79%; in assay [11], 0% (inactive); in [16] (at 0.5 µM) it was -12.2% (inactive) and -12.7% (inactive); in assay [16] (measured here: combination with BGB IC40, at 0.05 µM), -30.7% and -16.9%; in assay [16] (setting [21]) it was -26.8% and 10.6%; in assay [16] (measured here: combination with cisplatin, at 5 µM) it was 4.67% and 9.66%. The inhibition was -22.6% (inactive) and -14.7% (inactive) in assay [17] (at 0.5 µM); -20.2% and -14.3% in assay [17] (measured here: BGB combination, at 0.5 µM); -29.4% and -4.55% in assay [17] (measured here: BGB combination, at 5 µM); -45.1% and -27.9% in assay [17] (measured here: cisplatin combination, at 0.5 µM); -26.8% and -16.1% in assay [17] (measured here: cisplatin combination, at 5 µM); -16.2% (inactive) and -0.543% (inactive) in assay [18] (at 0.5 µM). The inhibition in assay [18] (cisplatin combination, at 0.5 µM) was -6.73% and -17%; in assay [18] (cisplatin combination, at 5 µM), -56% and -11.7%; in assay [18] (measured here: BGB IC40 combination 0.05 uM, at 0.05 µM), -15.3% and -38.9%; in assay [18] (single agent, at 5 µM), -26.9% and -18.4%; in [19] (at 0.5 µM) it was -17.5% (inactive) and -22.8% (inactive); in assay [19] (cisplatin combo, at 5 µM) it was 8.02% and 8.44%. The inhibition in assay [19] (measured here: BGB IC40 combination, at 0.05 µM) was -20.9% and -5.23%; in [19] (setting [21]), -20.5% and -16.6%; in [19] (single agent, at 5 µM), -16.6% and -17.8%; in [20] (at 0.5 µM), -6.92% (inactive) and -37.6% (inactive); in assay [20] (measured here: with BGB IC20 combination, at 0.5 µM), -15.7% and -14.1%; in [20] (measured here: with cisplatin IC20 combination, at 0.5 µM), -2.53% and -51.8%. Moreover, the inhibition in [20] (single agent, at 0.05 µM) is -4.42% and -41.6%; in assay [20] (single agent, at 5 µM) it was 18.4% and -24.6%. In assay [7], this compound registered a score of 1.33. Moreover, the cytochrome c release ratio in assay [8] was 1.53. Further, the period change in assay [10] is -0.095 h (inactive). Besides, in assay [12], the fluorescence ratio (interference) is 0.9 (inactive). In addition, the compound was classed as inactive in assay [1], in [3], in [4] and in assay [5]. The compound also displayed an SSMD in [15] of 0.836. For the same compound, the cell count in [15] was found to be 7300. For the same compound, in assay [15], the plate-normalised HSF1 focus index is 1.03 (inactive).

With `CC(C)NCC(O)COc1ccc(CC(N)=O)cc1` (stereo not drawn), the inhibition in [6] was 16.6%; in assay [11] it was -1% (inactive). Further, in assay [7], the score worked out at 1.42. In addition, the cytochrome c release ratio in assay [8] is 0.86. Besides, the period change in assay [10] was 0.015 h (inactive). For the same compound, the fluorescence ratio (interference) in assay [12] is 0.9 (inactive). Moreover, the remaining activity in [14] is 121% (inactive).

As to `C[C@H]1COc2c(N3CCN(C)CC3)c(F)cc3c(=O)c(C(=O)O)cn1c23`, in assay [13], the z-score is -0.188 (inactive). The compound was classed as inactive in [1], in assay [2], in assay [3], in assay [9], in assay [4] and in assay [5].

Regarding `Cc1occc(=O)c1O`, the z-score in [13] is -0.38 (inactive).

With `O=[N+]([O-])c1cccc2cn[nH]c12`, the period change in assay [10] is -0.295 h (inactive). Also, the inhibition in assay [11] was -1% (inactive). Also, in [12], the fluorescence ratio (interference) is 1 (inactive). Also, the z-score in assay [13] was -0.0317 (inactive). For the same compound, the remaining activity in assay [14] is 107% (inactive).

With `O=c1ccc2ccc(O)c(O)c2o1`, the period change in [10] was 0.03 h (inactive). Also, the inhibition in [11] was 0% (inactive). In addition, the fluorescence ratio (interference) in [12] was 1.1 (inactive).

As to `Cc1cccc(C)c1NC(=O)C1CCCCN1C` (stereo not drawn), the z-score in assay [13] was -0.136 (inactive).

Turning to `COc1ccc(-c2cc(=O)c3c(OC)c(OC)c(OC)c(OC)c3o2)cc1OC`, the z-score in assay [13] is 0.248 (inactive).

On to `CC(C(=O)O)c1ccc(-c2ccccc2)c(F)c1` (stereo not drawn), for which the inhibition in assay [6] was determined as 20.8%. Moreover, the score in assay [7] amounted to 0. Moreover, the cytochrome c release ratio in [8] worked out at 0.68. Moreover, the z-score in assay [13] is -0.82 (inactive). Besides, in assay [14], the remaining activity was 123% (inactive). Besides, the AC50 in assay [2] is 16.6 µM (active). Further, the result in assay [3], in assay [9], in assay [4] and in assay [5] was inactive.

For `CC[C@H]1OC(=O)[C@H](C)[C@@H](O[C@H]2C[C@@](C)(OC)[C@@H](O)[C@H](C)O2)[C@H](C)[C@@H](O[C@@H]2O[C@H](C)C[C@H](N(C)C)[C@H]2O)[C@](C)(OC)C[C@@H](C)C(=O)[C@H](C)[C@@H](O)[C@]1(C)O`, the z-score in assay [13] is -0.251 (inactive). For the same compound, in assay [9], the compound was classed as inactive.

On to `CCCCC(=O)N(Cc1ccc(-c2ccccc2-c2nn[nH]n2)cc1)[C@H](C(=O)O)C(C)C`, for which, in [13], the z-score was -0.0697 (inactive).

Regarding `CCc1ccc(CCOc2ccc(CC3SC(=O)NC3=O)cc2)nc1` (stereo not drawn), the z-score in assay [13] is 0.637 (inactive). For the same compound, the compound was called inactive in assay [1], in assay [3], in assay [9] and in assay [4]. Further, the SSMD in [15] is -1.24. Moreover, in assay [15], the cell count was determined as 7530. Also, the plate-normalised HSF1 focus index in [15] was 0.926 (inactive).

Regarding `Nc1ncnc2c1ncn2[C@@H]1O[C@H](CO)[C@@H](O)[C@@H]1O`, the inhibition in assay [6] was determined as 13.4%. For the same compound, the score in assay [7] was found to be 1.04. Further, the cytochrome c release ratio in assay [8] turned out to be 1.16. For the same compound, the call in [1], in assay [3], in assay [4] and in assay [5] was inactive.

As to `COC(=O)[C@H](c1ccccc1Cl)N1CCc2sccc2C1`, the inhibition in assay [6] was found to be 62%. In assay [7], this compound gave a score of 1.18. The cytochrome c release ratio in [8] stood at 0.98. In addition, the compound was classed as inactive in assay [1], in [3], in assay [9], in assay [4] and in assay [5].

`CNCCC(Oc1ccc(C(F)(F)F)cc1)c1ccccc1` (stereo not drawn): the period change in assay [10] is -0.16 h (inactive). Further, the inhibition in assay [11] is -3% (inactive). Besides, the fluorescence ratio (interference) in [12] is 1 (inactive). The remaining activity in assay [14] was 124% (inactive).

(Values after PubChem BioAssay.)
